Some test systems named below: NCI-H23 lung; NCI-H226 lung; NCI-H322M lung; HOP-62 NSCLC; NCI-H460 lung; HOP-92 NSCLC; NCI-H522 lung; A549/ATCC NSCLC; 786-0 renal; COLO 205 colon; DU-145 prostate; K-562 leukemia; MALME-3M melanoma; MDA-MB-231 breast; RXF 393 renal; SF-268 CNS; SF-295 CNS; SF-539 CNS; UACC-257 melanoma; M14 melanoma.
Holding throughout (test): NCI-60 one-dose screen, 48 h (100 = growth as untreated, 0 = no growth, -100 = all killed)
Holding throughout (conditions): 10 µM unless noted

SMILES strings stand for the structures. The panel holds about 83,000 compounds, 20% with a hit somewhere; the sample as a whole holds those more often.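 Single-concentration screen, 48 h exposure, 96-well plates. Endpoint: percent growth. Below 10 = active.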 Values without a mark were called inactive. The source made the active and inactive calls.

In the case of `COCCn1cc(-c2csc(-c3cn(C)c4ccc(F)cc34)n2)c2cccnc21`, the growth with NCI-H23 lung is 76.3%; in the experiment on NCI-H226 lung, 83%; with NCI-H322M lung it was 75.7%; with HOP-62 NSCLC, 93.2%; in the experiment with NCI-H460 lung, 51.6%; with HOP-92 NSCLC it was 64.7%. In addition, the growth was 30.8% with NCI-H522 lung; 60.6% in the experiment on A549/ATCC NSCLC; 62% with 786-0 renal; 61.6% with COLO 205 colon; 69.9% with DU-145 prostate; 2.01% (active) in the experiment with K-562 leukemia. Besides, the growth in the experiment with MALME-3M melanoma was 84.8%; with MDA-MB-231 breast, 51.5%; in the experiment with RXF 393 renal it was 72.3%; with SF-268 CNS, 77.2%; in the experiment with SF-295 CNS, 73.7%; in the experiment with SF-539 CNS it was 78.1%. Further, the results for the growth in the experiment with UACC-257 melanoma and in the experiment with M14 melanoma were 83.8% and 50.5%, respectively.
With `CCN(c1cc(-c2ccc(CN3CCC(/C=C/S(=O)(=O)c4ccccc4)CC3)cc2)cc(C(=O)NCc2c(C)cc(C)[nH]c2=O)c1C)C1CCOCC1`, the growth is 81.4% in the experiment on NCI-H23 lung; 78.3% in the experiment on NCI-H226 lung; 85.1% in the experiment with NCI-H322M lung; 82.8% with HOP-62 NSCLC; 83.8% in the experiment with NCI-H460 lung; 24.3% in the experiment with HOP-92 NSCLC. The growth in the experiment on NCI-H522 lung is 77.7%; in the experiment with A549/ATCC NSCLC it was 66.1%; in the experiment on 786-0 renal, 71.1%; in the experiment on COLO 205 colon, 99.8%; with DU-145 prostate, 78.9%; with K-562 leukemia it was 40.6%. The growth in the experiment on MALME-3M melanoma was 67%; in the experiment on MDA-MB-231 breast it was 67.3%; with RXF 393 renal, 17.7%; with SF-268 CNS it was 66.5%; with SF-295 CNS, 84.8%; in the experiment with SF-539 CNS, 59.3%. Besides, the growth is 75.4% in the experiment on UACC-257 melanoma and 85.1% with M14 melanoma.
Take `CC1=C2[C@@H](CC1)[C@]1(C)O[C@@](C3CC3)(C[C@H]1OC(=O)CO)[C@H]2OC(=O)/C=C/c1ccccc1`: the growth is 103% in the experiment with NCI-H23 lung; 86.7% in the experiment with NCI-H226 lung; 82.2% in the experiment with NCI-H322M lung; 89.6% in the experiment on HOP-62 NSCLC; 90.7% with NCI-H460 lung; 82.2% with HOP-92 NSCLC. The growth in the experiment with NCI-H522 lung is 88.4%; in the experiment on A549/ATCC NSCLC, 79%; in the experiment with 786-0 renal, 73.2%; in the experiment on COLO 205 colon it was 116%; in the experiment with DU-145 prostate it was 105%; with K-562 leukemia it was 79.4%. The growth in the experiment with MALME-3M melanoma is 90.9%; with MDA-MB-231 breast it was 81.2%; in the experiment with RXF 393 renal, 38.4%; in the experiment with SF-268 CNS, 41%; in the experiment on SF-295 CNS, 100%; in the experiment with SF-539 CNS, 109%. The growth in the experiment with UACC-257 melanoma was 92.1%; with M14 melanoma, 96.4%.
`N#C/C(=C\c1ccccc1Cl)c1cc2ccccc2[nH]1`: the growth with NCI-H23 lung is 82.8%; in the experiment on NCI-H226 lung, 75.2%; in the experiment on NCI-H322M lung it was 89.5%; in the experiment on HOP-62 NSCLC, 65.3%; with NCI-H460 lung, 90.5%; in the experiment on HOP-92 NSCLC it was 37.3%. In addition, the growth with NCI-H522 lung is 82.5%; in the experiment with A549/ATCC NSCLC, 90.5%; in the experiment on 786-0 renal, 99.6%; in the experiment with COLO 205 colon, 105%; in the experiment on DU-145 prostate it was 100%; with K-562 leukemia, 70.5%. The growth in the experiment on MALME-3M melanoma is 92.8%; in the experiment with MDA-MB-231 breast, 68.7%; with RXF 393 renal, 102%; with SF-268 CNS it was 96.3%; in the experiment with SF-295 CNS it was 93.9%; in the experiment with SF-539 CNS, 89.4%. Besides, the values for the growth in the experiment on UACC-257 melanoma and with M14 melanoma were 94.2% and 91.8%, respectively.
In the case of `CCOC(=O)c1c(-c2ccc(OC)cc2)c(C#N)c2c(C#N)c(N)nn2c1N`, the growth with NCI-H23 lung is 62.2%; in the experiment on NCI-H226 lung it was 61.5%; in the experiment on NCI-H322M lung it was 80.9%; in the experiment with HOP-62 NSCLC it was 35.8%; in the experiment with NCI-H460 lung, 9.75% (active); with HOP-92 NSCLC it was 15.4%. Also, the growth was -6.29% (active) in the experiment on NCI-H522 lung; 36.4% with A549/ATCC NSCLC; 45.3% in the experiment with 786-0 renal; 18.6% in the experiment with COLO 205 colon; 56.1% with DU-145 prostate; 5.64% (active) in the experiment with K-562 leukemia. Moreover, the growth with MALME-3M melanoma is 30.8%; in the experiment with MDA-MB-231 breast it was 28.4%; in the experiment on RXF 393 renal, 59.7%; in the experiment on SF-268 CNS, 40.2%; in the experiment on SF-295 CNS, 28.2%; in the experiment on SF-539 CNS, 25.1%. Besides, the growth was 49.9% in the experiment with UACC-257 melanoma and 34.2% with M14 melanoma.
Consider `CCCCCC#CC1OC23CCCCC2C(C#N)(C(=N)O3)C1(C#N)C#N` (stereo not given), for which the growth with NCI-H23 lung was 101%; with NCI-H226 lung, 97.4%; with NCI-H322M lung, 98.3%; in the experiment with HOP-62 NSCLC, 98.8%; in the experiment with NCI-H460 lung, 99.8%; in the experiment on HOP-92 NSCLC, 90.4%. In addition, the growth is 77.5% with NCI-H522 lung; 75.6% with A549/ATCC NSCLC; 91.4% with 786-0 renal; 117% in the experiment with COLO 205 colon; 102% with DU-145 prostate; 84% in the experiment on K-562 leukemia. The growth in the experiment with MALME-3M melanoma is 98%; in the experiment on MDA-MB-231 breast it was 95.8%; in the experiment on RXF 393 renal it was 105%; in the experiment on SF-268 CNS, 102%; in the experiment on SF-295 CNS, 98.5%; in the experiment with SF-539 CNS, 100%. Moreover, the growth in the experiment on UACC-257 melanoma is 78.6%; with M14 melanoma, 93.7%.
For `[Cu+].[NH-][C@H]1C[N-]C(=O)[C@H]([C@H]2CCN=C(N)N2)[N-]C(=O)/C(=C\NC(N)=O)[N-]C(=O)[C@H](CNC(=O)C[C@@H](N)CCCN)[N-]C(=O)[C@H](CO)[N-]C1=O`, the growth was 105% in the experiment on NCI-H23 lung; 105% in the experiment with NCI-H226 lung; 106% in the experiment with NCI-H322M lung; 94.8% in the experiment with HOP-62 NSCLC; 98.4% in the experiment with NCI-H460 lung; -8.71% (active) in the experiment with HOP-92 NSCLC. The growth in the experiment with NCI-H522 lung was 85.6%; in the experiment on A549/ATCC NSCLC, 99.3%; with 786-0 renal it was 102%; with COLO 205 colon, 111%; with DU-145 prostate it was 112%; in the experiment with K-562 leukemia it was 101%. The growth in the experiment on MALME-3M melanoma was 101%; with MDA-MB-231 breast, 101%; with RXF 393 renal, 105%; with SF-268 CNS, 107%; in the experiment with SF-295 CNS, 99.6%; in the experiment on SF-539 CNS, 106%. Also, the values for the growth in the experiment on UACC-257 melanoma and in the experiment with M14 melanoma were 99.8% and 104%, respectively.

Values taken from PubChem BioAssay (NCI).
